We go through 26 compounds from PubChem BioAssay (NCI).

Compounds without any hit were thinned out: in the full panel of roughly 83,000, 20% have a hit.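 The test compound was applied at a single concentration to cells in 96-well plates for 48 hours, and percent growth was recorded.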 Activity calls are given as the source filed them. Rule for the calls: active = growth percent below 10; inactive = the rest.

The assay concerns HL-60(TB) leukemia. The assay can be described thus: NCI-60 one-dose screen, 48 h (100 = growth as untreated, 0 = no growth, -100 = all killed). As to conditions: 10 µM unless noted.
On to `COc1ccc(-c2ccc(SCC(=O)NCCc3ccc(S(N)(=O)=O)cc3)nn2)cc1`, for which the growth is 60.5% (inactive).

With `CN(C)c1ccnc(NCCCSC(c2ccccc2)(c2ccccc2)c2ccccc2)c1`, the growth is -59% (active).

On to `CCN(CC)c1ccnc(CNCCSC(c2ccccc2)(c2ccccc2)c2ccc(C)cc2)c1`, for which the growth is -52.3% (active).

Turning to `Brc1ccc(/C=N/Nc2ncnc3sc4c(c23)CCN(Cc2ccccc2)C4)cc1`, the growth was 19.9% (inactive).

With `CC(C)CCSc1nc(NC2CC2)c(C#N)c(-c2ccc(C(C)C)cc2)n1`, the growth was 80.4% (inactive).

Regarding `Cn1cc(Nc2ncnc(-c3ccc(N4CCCC4)c(C#N)c3)n2)cn1`, the growth was 49.1% (inactive).

For the compound `Cn1cc(-c2cc(N)n3nc(-c4c[nH]c5ccccc45)cc3n2)c2cc(Br)cnc21`, the growth is -66.7% (active).

Turning to `O=C(O)c1cccc(-c2ccc(/C=N/NC(=O)c3[nH]c4ccc(Br)cc4c3-c3ccccc3)o2)c1`, the growth was 88.5% (inactive).

On to `COc1ccc(OC)c(-n2cc(C#N)c(N)c2C(=O)c2ccc(Cl)cc2Cl)c1`, for which the growth is 2.46% (active).

Take `O=C(O)Cn1c(O)c(/C=C2/C=c3cc4c(cc3=NC2=O)OCCO4)sc1=S`: the growth was 100% (inactive).

For `CC1(C)CC[C@]2(C(=O)Nc3ccc(Br)cc3)CC[C@]3(C)C(=CCC4[C@@]5(C)C[C@@H](O)[C@H](O)[C@@](C)(CO)C5CC[C@]43C)C2C1` (stereo partly specified), the growth is -13.2% (active).

With `Cc1ccc2nc(SCc3ccccc3F)n(-c3ccccc3)c(=O)c2c1`, the growth is 104% (inactive).

Turning to `CN(C)c1nc(NCCNS(=O)(=O)c2ccc(C3=Nc4c(N)nc(N)nc4NC(c4ccc(C(F)(F)F)cc4)C3)cc2)nc(N2CCOCC2)n1` (stereo unspecified), the growth was 6.05% (active).

With `COc1ccc(NC(=O)[C@H](C)N)cc1C(=O)Nc1cccc(C2CC(=O)c3c(cc(OC)c(OC)c3OC)O2)c1` (stereo partly specified), the growth is 69.8% (inactive).

For the compound `CCCn1cc(-c2nc(Nc3ccc(C(=O)NCCCCNc4cccc5c4C(=O)N(C4CCC(=O)NC4=O)C5=O)cc3)nc3[nH]ccc23)cn1` (stereo unspecified), the growth is -36.9% (active).

As to `N#Cc1c(-c2ccc(Br)cc2)nc2n[nH]c(-c3ccc(Br)cc3)c2c1-c1ccc(C(F)(F)F)cc1`, the growth is -26.2% (active).

On to `CN1CCN(Cc2ccc(C(=O)Nc3cccc(Nc4ccc5c(O)cccc5n4)c3)cc2C(F)(F)F)CC1`, for which the growth is -34.1% (active).

Consider `Cc1ccc(CSc2nc(Cl)c(C#N)c(-c3ccc(F)cc3)n2)cc1`, for which the growth was 42% (inactive).

For the compound `CCOP(=O)(OCCCl)c1nc(-c2ccc(C)cc2)oc1NCc1ccccc1` (stereo unspecified), the growth is 71.9% (inactive).

`COc1cc(/C=C/C(=O)c2nnn(-c3ccc(Cl)cc3)c2C)cc(OC)c1OC`: the growth was -5.43% (active).

On to `COc1cc2c3c(n(CCCn4ccnc4)c(=O)c2cc1OC)-c1nc2c(cc1C3=O)OCO2`, for which the growth is 75.8% (inactive).

For `COc1ccc2[nH]c(O)c(N=Nc3nc(-c4ccccc4)cs3)c2c1`, the growth is 71.6% (inactive).

As to `COc1cc(C2CC(c3cc(OC)c(OC)c(OC)c3)=Nc3c(N)nc(N)nc3N2)ccc1Oc1nc(NCCO)nc(N2CCOCC2)n1` (stereo unspecified), the growth is 91.9% (inactive).

For the compound `O=C(c1ccccc1)n1ccc(-c2cc3cc(Br)ccc3oc2=O)n1`, the growth is -13.5% (active).

Consider `CC1CCc2c(sc3nc(SCC(=O)c4cccc(Br)c4)n(-c4ccccc4)c(=O)c23)C1` (stereo unspecified), for which the growth was 64.7% (inactive).

Turning to `CCCCSc1nc(Nc2ccc(/C(C)=N/NC(N)=S)cc2)c(C#N)c(-c2ccc(OC)cc2)n1`, the growth is 92.2% (inactive).
